Compound activity from PubChem BioAssay.
Shown are actives, neighbours in structure and some others; about 1.6% of the full set was active somewhere.
Vif imaging: blocks HIV Vif function | 0.35% of 340,000 active | inhibition, % at 7.49 µM | HEK293T cells, Vif self-association by quenched fluorescence, imaging, 24 h | AID 602346; in the data active means inhibition above about 50%, passing the limit was not always enough; inconclusive means no clear call, values can overlap the other calls; inactive means below about 31%
Glyco luc inh: blocks N-linked glycosylation in D54 reporter cells | D54 ERlucT glycosylation luciferase reporter, 24 h; percent of 100 nM tunicamycin response | reporter increase, % at 12.5 µM | 0.23% of 360,000 active | AID 588692;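 active means mean luciferase reporter signal, scaled so untreated is 0 and the glycosylation-blocking control 100, at or above a set limit in every replicate; inconclusive means mean reaches the limit but not every replicate does; inactive means mean below the limit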;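 further: luciferase carries N-glycosylation sites so blocking glycosylation raises the light; 0% = median of neutral control wells and 100% = median of 100 nM tunicamycin wells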
Myeloid diff 2: myeloid differentiation induction. calls only at 10 µM. 1% of 360,000 active. ER-HoxA9 myeloid progenitors, lysozyme-GFP differentiation, flow cytometry;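 active means normalized GFP-positive differentiation at or above the plate's own cutoff, the solvent-only control mean plus 3 SD; inconclusive means no clear call, values can overlap the other calls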;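 further: cells exposed to compound for four days before flow analysis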
ABCB6 inh 2: blocks the human ABCB6 transporter. Q9NP58. K562-ABCB6 porphyrin accumulation, flow cytometry, 1 h; active compounds read low. fluorescence ratio to DMSO, % at 10 µM. 0.19% of 360,000 active;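 active means fluorescence ratio to DMSO below 75%, the collection mean minus 3 SD; inconclusive means too few cells collected in the well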;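 further: signal is porphyrin accumulated inside mitochondria; 100% equals median channel fluorescence of DMSO control wells; lower ratio means ABCB6 inhibition with less porphyrin fluorescence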
RAD54 inh: RAD54 (human) branch migration inhibition; Q92698; RAD54 Holliday junction branch migration, FAM/BHQ fluorescence; inhibition, % at 10.4 µM; 0.14% of 360,000 active; AID 602329;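 active means mean normalized replicate activity at least 40 and at least half of replicates scoring 40 or more; inconclusive means only one of the two criteria met; inactive means mean below 40 and under half of replicates reaching 40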;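 further: 0% = median of neutral control wells and 100% = median of positive control wells; inhibitors cause a drop in the FAM fluorescence signal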
Target sequence (Q92698 whole entry, looked up): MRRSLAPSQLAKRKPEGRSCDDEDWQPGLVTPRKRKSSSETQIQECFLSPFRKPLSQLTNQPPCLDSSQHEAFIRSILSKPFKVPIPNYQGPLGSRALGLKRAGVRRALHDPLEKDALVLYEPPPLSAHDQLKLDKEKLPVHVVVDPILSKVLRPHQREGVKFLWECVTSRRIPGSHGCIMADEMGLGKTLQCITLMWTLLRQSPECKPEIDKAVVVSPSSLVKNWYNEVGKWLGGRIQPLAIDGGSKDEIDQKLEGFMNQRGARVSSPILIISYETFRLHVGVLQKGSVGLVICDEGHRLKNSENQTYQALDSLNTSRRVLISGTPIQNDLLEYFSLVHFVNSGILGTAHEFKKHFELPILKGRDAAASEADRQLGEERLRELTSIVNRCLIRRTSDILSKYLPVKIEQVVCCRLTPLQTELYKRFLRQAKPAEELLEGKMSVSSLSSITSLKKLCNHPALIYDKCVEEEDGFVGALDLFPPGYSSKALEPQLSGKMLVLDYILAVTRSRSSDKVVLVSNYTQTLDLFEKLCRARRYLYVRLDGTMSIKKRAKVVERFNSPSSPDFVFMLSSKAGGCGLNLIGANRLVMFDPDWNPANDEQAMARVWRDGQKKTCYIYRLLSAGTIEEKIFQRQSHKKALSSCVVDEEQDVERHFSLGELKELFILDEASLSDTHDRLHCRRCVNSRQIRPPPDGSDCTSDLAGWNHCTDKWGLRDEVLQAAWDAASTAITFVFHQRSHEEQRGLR
The depositor's hits bear a star.

Cc1cccc(C)c1NC(=O)C(=O)NCCc1c[nH]c2ccccc12 was read as Vif imaging 2, Glyco luc inh -1, Myeloid diff 2 inactive, ABCB6 inh 2 99 and RAD54 inh 3.
For CC(C)C(N)c1csc(Nc2nncc3ccccc23)n1 (stereo unspecified) the results were Vif imaging -2, Glyco luc inh -4, Myeloid diff 2 inactive, ABCB6 inh 2 89 and RAD54 inh 30.
Screening CCn1c(Cl)c(C=O)s/c1=N\S(=O)(=O)c1ccccc1 returned Vif imaging 13, Glyco luc inh -6, Myeloid diff 2 inconclusive, ABCB6 inh 2 38* and RAD54 inh -12.
CO[C@@H]1CN(C)C(=O)c2ccc(NC(=O)Cc3ccccc3)cc2OC[C@@H](C)N(C(=O)c2ccccc2F)C[C@@H]1C was read as RAD54 inh -2.
For CN1[C@H](C(=O)NCc2ccccn2)[C@@H](CO)[C@@H]2Cn3c(ccc(-c4cccc(F)c4)c3=O)[C@@H]21 the results were RAD54 inh -3.
Screening CCN1CCN(CCNC(=O)c2ccc(/C=C3/Sc4ccccc4N(Cc4ccccc4C)C3=O)cc2)CC1 returned Vif imaging -2, Glyco luc inh -8, Myeloid diff 2 active, ABCB6 inh 2 105 and RAD54 inh 1.
O=C1c2ccc3c4c(ccc(c24)C(=O)N1NC(=O)C(F)(F)F)CC3 was read as Vif imaging 9, Glyco luc inh 2, Myeloid diff 2 inactive and ABCB6 inh 2 104.
CCC(=O)N1CCCc2cc(S(=O)(=O)N3CCN(c4ccccc4F)CC3)ccc21 was read as Vif imaging -5, Glyco luc inh -4, Myeloid diff 2 active, ABCB6 inh 2 98 and RAD54 inh 0.
CC(=O)c1ccc(N2CCN(S(=O)(=O)c3ccc4c(c3)NC(=O)CC(=O)N4)CC2)cc1 was read as Vif imaging 7, Glyco luc inh 2, Myeloid diff 2 active, ABCB6 inh 2 105 and RAD54 inh -3.
CC(/C=N/NC(=O)c1cc(C(C)(C)C)[nH]n1)=C\c1ccccc1 was read as Glyco luc inh 3, Myeloid diff 2 inactive and ABCB6 inh 2 96.
Screening COc1ccc(CN(C)C[C@H]2Oc3ccc(NC(=O)Nc4ccc5c(c4)OCO5)cc3C(=O)N([C@H](C)CO)C[C@@H]2C)cc1 returned RAD54 inh 15.
`CCN1CCc2c(sc(NC(=O)Nc3ccc(Cl)c(Cl)c3)c2C(N)=O)C1` gave Glyco luc inh 1, Myeloid diff 2 active, ABCB6 inh 2 944 and RAD54 inh -211.
For CCc1ccc(C2NC(=S)NC3=C2C(=O)N(c2ccccc2OC)C(c2ccc(CC)cc2)N3)cc1 (stereo unspecified) the results were Vif imaging -23, Glyco luc inh -2, Myeloid diff 2 inactive, ABCB6 inh 2 97 and RAD54 inh 0.
Screening COc1ccc(-c2nc(CS(=O)CC(=O)NC3CCCC(C)C3C)c(C)o2)cc1OC (stereo unspecified) returned Vif imaging 7, Glyco luc inh 6, Myeloid diff 2 active, ABCB6 inh 2 96 and RAD54 inh -4.
`C[C@@H]1CN([C@H](C)CO)C(=O)c2cc(C3=CCCC3)cnc2O[C@@H]1CN(C)Cc1ccccn1` gave RAD54 inh 8.
For CCN(CC)c1ccc(NC(=O)CSC(=O)c2ccccc2)cc1 the results were Vif imaging -6, Glyco luc inh 8, Myeloid diff 2 active, ABCB6 inh 2 90 and RAD54 inh -3.
For COc1ccc(NC(=O)CN2C(=O)NC3(CCCCCCC3)C2=O)cc1 the results were Glyco luc inh 4, Myeloid diff 2 inactive, ABCB6 inh 2 96 and RAD54 inh -4.
CC(=O)Nc1ccc2c(c1)C(=O)N(C)[C@@H]1CC[C@@H](CC(=O)NCc3ccc(Cl)cc3)O[C@H]1CO2 was read as RAD54 inh 1.
For Cc1ccc(S(=O)(=O)N(C)C[C@@H]2Oc3ccc(NS(C)(=O)=O)cc3CC(=O)N([C@@H](C)CO)C[C@@H]2C)cc1 the results were RAD54 inh 11.
C=CC(=O)N1C/C(=C/c2ccc(F)cc2)C(=O)/C(=C\c2ccc(F)cc2)C1 was read as Vif imaging 143*, Glyco luc inh -18, Myeloid diff 2 inconclusive and ABCB6 inh 2 93.
CS(=O)(=O)Nc1ccc2c(c1)[C@@H]1C[C@@H](CC(=O)NCc3ccccc3)O[C@@H](CO)[C@@H]1O2 was read as RAD54 inh 0.
`CCN1CCSc2ccc(C(=O)NCc3ccccc3C)cc21` gave Vif imaging -4, Glyco luc inh 0, Myeloid diff 2 inactive, ABCB6 inh 2 98 and RAD54 inh 15.
For CCOc1ccc2c(c1)/C(=C(\C(Cl)=C(Cl)Cl)[N+](=O)[O-])N2 the results were Vif imaging -4, Glyco luc inh 1, Myeloid diff 2 active and ABCB6 inh 2 148.
For CO[C@@H]1CN(C)C(=O)c2ccc(NC(=O)C3CCCCC3)cc2OC[C@@H](C)N(Cc2nccs2)C[C@H]1C the results were RAD54 inh -7.
`CCO[C@@H]1OC(C(=O)NCc2ccccc2)=C[C@H](C2CCCCC2)[C@H]1CCCO` gave Vif imaging -2, Glyco luc inh 0, Myeloid diff 2 active, ABCB6 inh 2 101 and RAD54 inh -5.
`COc1ccc(NC(=O)c2cc(S(=O)(=O)N(C)C)ccc2N2CCCC2)cc1Cl` gave Vif imaging 3, Glyco luc inh 36*, Myeloid diff 2 inactive and ABCB6 inh 2 101.
`O=C(CCN1CCOCC1)Nc1ccc(Cl)cc1` gave Vif imaging 74*, Glyco luc inh 3, Myeloid diff 2 inactive, ABCB6 inh 2 93 and RAD54 inh -4.
`O=C(CCN1CCOCC1)NNC(=S)NC(=O)c1ccccc1` gave Vif imaging 69*, Glyco luc inh 2, Myeloid diff 2 inactive, ABCB6 inh 2 106 and RAD54 inh -8.
C[C@@H]1CCCCO[C@@H](CN(C)C(=O)Nc2ccc3c(c2)OCO3)[C@@H](C)CN([C@H](C)CO)C(=O)c2cc(NC(=O)CCCCCC(=O)Nc3ccccc3N)ccc2O1 was read as RAD54 inh 6.
Cc1c(CCCl)c(Cl)n2c(nc3ccccc32)c1C#N was read as Vif imaging 61*, Glyco luc inh -19, Myeloid diff 2 inconclusive and ABCB6 inh 2 99.
`Cc1ccc(/C=N/N2C(=O)c3ccccc3NC2c2ccc(C)cc2)cc1` (stereo unspecified) gave Vif imaging -18, Glyco luc inh -6, Myeloid diff 2 active, ABCB6 inh 2 104 and RAD54 inh -1.
Screening CC(C)(C)c1ccc(OCc2ccc(C(=O)NCc3cccnc3)o2)cc1 returned Vif imaging -9, Glyco luc inh -1, Myeloid diff 2 inactive, ABCB6 inh 2 96 and RAD54 inh 3.
`COc1ccc(C(=O)N2C[C@H]3[C@@H](c4ccccc42)[C@H](CO)N3C(=O)c2ccc(F)cc2)cc1` gave RAD54 inh 0.
O=C(c1ccccc1)c1nc2ccccc2n(CCCn2c(=O)c(C(=O)c3ccccc3)nc3ccccc32)c1=O was read as Vif imaging 2, Glyco luc inh -4, Myeloid diff 2 active, ABCB6 inh 2 95 and RAD54 inh 3.
